Experimental data as given in article PMC13494018.
Values without a mark were called inactive. No rule for the calls is given here.

B1: design_613_5efed0bc-64ba-423b-b3f9-a246574e49bb_1387_dldesign_0_cycle1_af2pred (protein)
chain: AAAAAQAGQLAVQAAQGMIKKAKEILKRMPEVDPEKALASAKGVTDVAQALADQAIASPATAAQGKALKAEAKAVLAEAEKAAA
B2: design_613_5efed0bc-64ba-423b-b3f9-a246574e49bb_395_dldesign_0_cycle1_af2pred (protein)
chain: SKTAEDGIKFIKELTEIAKAAAAAGQPKSVVETIRKTLEHATKVFAAAAAEDNPEYAEKVKKAGEEALKEADKAIAA
B3: design_612_bdadb936-3f14-48ad-830f-718e38d81c30_1687_dldesign_0_cycle1_af2pred (protein)
chain: MELVKRAREILERAERAETVEELRRVLAEAARLAGEAARAAIADPATAAAANEALAIALEAMRVATERARAAR
B4: design_612_bdadb936-3f14-48ad-830f-718e38d81c30_1696_dldesign_0_cycle1_af2pred (protein)
chain: SAEILAAQAKALELMKEAAKYNRKAGGKTAELALEAAKYATKAISYFATGEKKAEGEEEYKKAEEKLKEVKKKAA
B5: design_612_bdadb936-3f14-48ad-830f-718e38d81c30_2140_dldesign_0_cycle1_af2pred (protein)
chain: DAAAAALAAAHIAKLNAIAKEGIEAAKKGDPEANAEKAVAKINAAASAAVKEMTALGANGSYITQVLQAAAEAIKKVREAAKKAK
B6: design_613_5efed0bc-64ba-423b-b3f9-a246574e49bb_1341_dldesign_0_cycle1_af2pred (protein)
chain: AVAAAGAKGLAAAAKSVAEATIRLAEQVAKEDPSKAEQAKAIAEQAKAAAAAAAKAAEAGDTAAAQAQFQKLVALYQQVLDLAK
B7: design_612_bdadb936-3f14-48ad-830f-718e38d81c30_2117_dldesign_0_cycle1_af2pred (protein)
chain: EEERAAAVNAAMQAIIALQQAGQALEASGDPAAKAKGKEAYAKAGEYQKLLKEYNDDVEKVKEIAKDAAAAAAEYAAAVKKAQAA
B8: design_613_5efed0bc-64ba-423b-b3f9-a246574e49bb_1611_dldesign_0_cycle1_af2pred (protein)
chain: DAAAKAKAKEAEAKGKELIAKAKAAAEAGDYDAANAYLQQAIKLGMEMASSGASQAEVDVGAKIVSAVVEAMEYMSAQRRARR
B9: design_613_5efed0bc-64ba-423b-b3f9-a246574e49bb_1032_dldesign_0_cycle1_af2pred (protein)
chain: AQAKADELEALGKEAEKKAKEAKNPEAAALYKGAAELMNAMAEAARQTPEFADQLYRMGKASYEALKTEAEKKEAAYKEKE
B10: design_613_5efed0bc-64ba-423b-b3f9-a246574e49bb_1212_dldesign_0_cycle1_af2pred (protein)
chain: SPVEVALAAAKATVKSAEKANVESAEKLAEVAKDLAEYAAKLGGEEAKKEAEKIKKEAEEAVKKQKERAAAA
B11: design_612_bdadb936-3f14-48ad-830f-718e38d81c30_1730_dldesign_0_cycle1_af2pred (protein)
chain: AAAAAVAKVKAAKEKAKELLEEARKLAKEDPEKAGEVLNKALTYVSKVAAQAAKDGPEAAAAAAKVLGEVLDEVAEIEKLRKEIAA
B12: design_613_5efed0bc-64ba-423b-b3f9-a246574e49bb_1354_dldesign_0_cycle1_af2pred (protein)
chain: GEALKEALRQKALEAANKALALTSQLWTKDPARAQPAIALIIQGLETGDPKYFFEAAEKVAADPEAAGAAKAAGEYMEKANKL
B13: design_613_5efed0bc-64ba-423b-b3f9-a246574e49bb_992_dldesign_0_cycle1_af2pred (protein)
chain: GERVEELRALVEEAARVSPELAALAQEALRLYLRGLALSANPATAARGEAAFAESERLAAEARARLAERLAAAAA
B14: design_613_5efed0bc-64ba-423b-b3f9-a246574e49bb_1180_dldesign_0_cycle1_af2pred (protein)
chain: AEAEEKKRRAEAHVQAAEVYITAARSAMEAGLTDAALAHAKRAIEHAQKAIELGEPRGKELLAEAEAVLKEVKA
B15: design_613_5efed0bc-64ba-423b-b3f9-a246574e49bb_1183_dldesign_0_cycle1_af2pred (protein)
chain: AEAQKLLEEARKLKEKAFALSPLQVGESLRYASELRKLAEKAAEADPSLAPEAKALAEETSAHVAAKARAGIAAQAA
B16: design_613_5efed0bc-64ba-423b-b3f9-a246574e49bb_1256_dldesign_0_cycle1_af2pred (protein)
chain: DKAVTSAILRKSLAHARRQLAAATTAEEAEAVAQTAQVLADAAKAAGDAATAAEAAALAAEARAKAAALRAAEEAAA
B17: design_612_bdadb936-3f14-48ad-830f-718e38d81c30_2023_dldesign_0_cycle1_af2pred (protein)
chain: AEAETLGSLARGAISFLRTAAAYLRRKAAAAADPATAATLNAYADRLEALAEAAAKAVEEGKYEEAVALAEEGVALALEGAAAAA
B18: design_613_5efed0bc-64ba-423b-b3f9-a246574e49bb_304_dldesign_0_cycle1_af2pred (protein)
chain: AEAAKAAAVALAAAMLALADALAKAGDFGTALAIATLGARIVDTVVGPEAGAAFQAQRDAVISSNARAAIAAA
B19: design_613_5efed0bc-64ba-423b-b3f9-a246574e49bb_1308_dldesign_0_cycle1_af2pred (protein)
chain: AAAEKAKEAAKKAEELAKYAEEHKEELTPEELRKIGYELVKQGNTLLQAGGAAQAAAQKAFGYAAEVAELIRE

biological target: CD276, Q5ZPR3
Sequence (Q5ZPR3 whole entry): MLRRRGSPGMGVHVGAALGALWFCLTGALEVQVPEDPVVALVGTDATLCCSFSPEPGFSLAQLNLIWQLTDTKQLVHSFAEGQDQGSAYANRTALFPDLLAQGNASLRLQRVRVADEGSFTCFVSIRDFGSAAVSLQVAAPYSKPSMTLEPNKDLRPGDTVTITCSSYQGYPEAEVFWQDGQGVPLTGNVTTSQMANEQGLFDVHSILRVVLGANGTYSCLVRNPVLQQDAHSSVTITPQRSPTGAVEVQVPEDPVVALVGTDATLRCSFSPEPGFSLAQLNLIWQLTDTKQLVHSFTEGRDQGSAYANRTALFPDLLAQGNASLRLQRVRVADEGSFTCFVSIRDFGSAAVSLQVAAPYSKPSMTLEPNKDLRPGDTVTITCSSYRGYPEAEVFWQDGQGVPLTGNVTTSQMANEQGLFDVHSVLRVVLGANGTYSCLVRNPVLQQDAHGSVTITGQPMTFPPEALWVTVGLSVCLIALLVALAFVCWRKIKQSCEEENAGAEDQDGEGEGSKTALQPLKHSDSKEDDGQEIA

Binder	binding in a display sort
B1	not found
B2	not found
B3	not found
B4	not found
B5	not found
B6	not found
B7	not found
B8	not found
B9	not found
B10	not found
B11	not found
B12	not found
B13	not found
B14	not found
B15	not found
B16	not found
B17	not found
B18	not found
B19	not found
